Hit rate of the full screen: of about 5,500 compounds, about 2,000 (36%) were called active. Roughly 18% stayed inconclusive and do not appear here. Cut-off read from the data, not from the text of the source: active = normalized growth mostly below about 0.91 (no sharp cut-off); inconclusive = no clear call, values can overlap the other calls; inactive = mostly above about 0.92. The list shows a part of the results.
Assay: chemical genetic growth profiling, strain panel (AID 1159580);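 note: tested at 20 µM; growth read once vehicle control cultures reached saturation at 30 °C; 1 = growth at the plate median or of vehicle wells; lower values mean less growth of the strain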
Conditions: growth OD

Measured: normalized growth

O=S(=O)(O)CCS
inactive: S. cerevisiae deletion strains, locus YKL009W, strain mrt4, hits give low values 1.02 | S. cerevisiae deletion strains, locus YKL068W, hits give low values 0.993 | S. cerevisiae deletion strains, locus YKL085W, strain MDH1 (second series), hits give low values 0.99 | S. cerevisiae deletion strains, locus YKL085W, strain MDH1, hits give low values 0.99 | S. cerevisiae deletion strains, locus YKL160W, strain elf1, hits give low values 0.941 | S. cerevisiae deletion strains, locus YKL190W, strain CNB1, hits give low values 1.01 | S. cerevisiae deletion strains, locus YKR001C, strain vps1, hits give low values 1.02 | S. cerevisiae deletion strains, locus YKR026C, strain gcn3, hits give low values 0.996 | S. cerevisiae deletion strains, locus YKR091W, strain srl3, hits give low values 0.98 | S. cerevisiae deletion strains, locus YLL001W, strain dnm1, hits give low values 1 | S. cerevisiae deletion strains, locus YLL026W, hits give low values 1.01 | S. cerevisiae deletion strains, locus YLL041C, strain sdh2, hits give low values 1 | S. cerevisiae deletion strains, locus YLR027C, strain aat2, hits give low values 0.997 | S. cerevisiae deletion strains, locus YLR039C, strain RIC1, hits give low values 1.03 | S. cerevisiae deletion strains, locus YLR058C, strain SHM2, hits give low values 1.02 | S. cerevisiae deletion strains, locus YLR102C, strain apc9, hits give low values 0.992 | S. cerevisiae deletion strains, locus YLR113W, strain HOG1, hits give low values 0.956 | S. cerevisiae deletion strains, locus YLR221C, strain rsa3, hits give low values 1.03 | S. cerevisiae deletion strains, locus YLR258W, strain gsy2, hits give low values 1 | S. cerevisiae deletion strains, locus YLR262C, strain YPT6 (second series), hits give low values 1.01 | S. cerevisiae deletion strains, locus YLR262C, strain YPT6, hits give low values 1.05 | S. cerevisiae deletion strains, locus YLR268W, strain sec22, hits give low values 0.993 | S. cerevisiae deletion strains, locus YLR320W, strain mms22, hits give low values 0.979 | S. cerevisiae deletion strains, locus YLR330W, strain CHS5, hits give low values 1.02 | S. cerevisiae deletion strains, locus YLR342W, strain FKS1 (second series), hits give low values 0.989 | S. cerevisiae deletion strains, locus YLR342W, strain FKS1, hits give low values 0.965 | S. cerevisiae deletion strains, locus YLR357W, strain rsc2, hits give low values 0.912 | S. cerevisiae deletion strains, locus YLR370C, strain arc18, hits give low values 0.98 | S. cerevisiae deletion strains, locus YLR371W, strain rom2, hits give low values 0.996 | S. cerevisiae deletion strains, locus YLR384C, strain iki3, hits give low values 0.97 | S. cerevisiae deletion strains, locus YLR418C, strain cdc73, hits give low values 0.976 | S. cerevisiae deletion strains, locus YML016C, strain PPZ1, hits give low values 1.01 | S. cerevisiae deletion strains, locus YML032C, strain rad52, hits give low values 0.992 | S. cerevisiae deletion strains, locus YML120C, strain ndi1, hits give low values 0.993 | S. cerevisiae deletion strains, locus YML124C, strain tub3, hits give low values 0.994 | S. cerevisiae deletion strains, locus YMR058W, strain fet3, hits give low values 1.01 | S. cerevisiae deletion strains, locus YMR078C, strain ctf18, hits give low values 0.991 | S. cerevisiae deletion strains, locus YMR125W, strain sto1, hits give low values 0.961 | S. cerevisiae deletion strains, locus YMR129W, hits give low values 0.988 | S. cerevisiae deletion strains, locus YMR205C, strain PFK2, hits give low values 1.01 | S. cerevisiae deletion strains, locus YMR223W, strain ubp8, hits give low values 0.987 | S. cerevisiae deletion strains, locus YMR231W, strain pep5, hits give low values 0.978 | S. cerevisiae deletion strains, locus YMR307W, strain GAS1, hits give low values 1 | S. cerevisiae deletion strains, locus YNL067W, strain RPL9B, hits give low values 1.03 | S. cerevisiae deletion strains, locus YNL071W, strain lat1, hits give low values 0.996 | S. cerevisiae deletion strains, locus YNL153C, strain GIM3, hits give low values 1.04 | S. cerevisiae deletion strains, locus YNL183C, strain NPR1, hits give low values 0.933 | S. cerevisiae deletion strains, locus YNL209W, strain ssb2, hits give low values 0.981 | S. cerevisiae deletion strains, locus YNL233W, strain BNI4, hits give low values 1.02 | S. cerevisiae deletion strains, locus YNL248C, strain rpa49, hits give low values 0.947 | S. cerevisiae deletion strains, locus YNL250W, strain rad50, hits give low values 0.987 | S. cerevisiae deletion strains, locus YNL271C, strain bni1, hits give low values 0.981 | S. cerevisiae deletion strains, locus YNL298W, strain CLA4, hits give low values 0.982 | S. cerevisiae deletion strains, locus YNL307C, strain MCK1, hits give low values 0.984 | S. cerevisiae deletion strains, locus YNL322C, strain KRE1 (second series), hits give low values 0.967 | S. cerevisiae deletion strains, locus YNL322C, strain KRE1, hits give low values 1.01 | S. cerevisiae deletion strains, locus YNR049C, strain mso1, hits give low values 0.964 | S. cerevisiae deletion strains, locus YNR052C, strain pop2, hits give low values 0.995 | S. cerevisiae deletion strains, locus YOL006C, strain TOP1, hits give low values 1.07 | S. cerevisiae deletion strains, locus YOL012C, strain htz1 1.22 | S. cerevisiae deletion strains, locus YOL147C, strain pex11, hits give low values 0.989 | S. cerevisiae deletion strains, locus YOR001W, strain rrp6, hits give low values 0.996 | S. cerevisiae deletion strains, locus YOR061W, strain CKA2, hits give low values 1.02 | S. cerevisiae deletion strains, locus YOR069W, strain VPS5, hits give low values 1.01 | S. cerevisiae deletion strains, locus YOR070C, strain gyp1, hits give low values 0.988 | S. cerevisiae deletion strains, locus YOR080W, strain dia2, hits give low values 0.964 | S. cerevisiae deletion strains, locus YOR106W, strain vam3, hits give low values 0.982 | S. cerevisiae deletion strains, locus YOR136W, strain idh2, hits give low values 0.994 | S. cerevisiae deletion strains, locus YOR144C, strain elg1, hits give low values 0.993 | S. cerevisiae deletion strains, locus YOR184W, strain ser1, hits give low values 0.983 | S. cerevisiae deletion strains, locus YOR231W, strain MKK1, hits give low values 0.974 | S. cerevisiae deletion strains, locus YOR265W, strain rbl2, hits give low values 0.999 | S. cerevisiae deletion strains, locus YOR270C, strain vph1, hits give low values 0.939 | S. cerevisiae deletion strains, locus YOR290C, strain snf2, hits give low values 0.974 | S. cerevisiae deletion strains, locus YOR316C, strain cot1, hits give low values 0.988 | S. cerevisiae deletion strains, locus YPL051W, strain arl3, hits give low values 0.991 | S. cerevisiae deletion strains, locus YPL055C, strain LGE1, hits give low values 1.07 | S. cerevisiae deletion strains, locus YPL078C, strain atp4, hits give low values 0.969 | S. cerevisiae deletion strains, locus YPL106C, strain sse1, hits give low values 0.96 | S. cerevisiae deletion strains, locus YPL240C, strain hsp82, hits give low values 0.994 | S. cerevisiae deletion strains, locus YPL241C, strain CIN2, hits give low values 1.01 | S. cerevisiae deletion strains, locus YPL256C, strain CLN2, hits give low values 0.997 | S. cerevisiae deletion strains, locus YPR119W, strain clb2, hits give low values 0.99 | S. cerevisiae deletion strains, locus YPR141C, strain kar3, hits give low values 0.987 | S. cerevisiae deletion strains, locus YPR163C, strain tif3, hits give low values 0.99 | S. cerevisiae deletion strains, locus YPR167C, strain met16, hits give low values 0.98 | S. cerevisiae deletion strains, strain wtn01, hits give low values 0.981 | S. cerevisiae strains, strain wild type, hits give low values 1.01
active: S. cerevisiae deletion strains, locus YOR083W, strain WHI5, hits give low values 0.888
